Records with an inconclusive call do not appear. Calls of active or inactive are those of the source. Rule as the data show it, unless noted: active = percent of DMSO control GFP below about 86%; inactive = the rest, inconclusive results apart.
Legend:
[1] = rapamycin-like changes in RPL19A-GFP expression – cell-based, S. cerevisiae, multiplex flow cytometry, primary screen (AID 1862);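 also: lower values mimic rapamycin by blocking the RPL19A rise seen in DMSO cells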; conditions: S. cerevisiae RPL19A-GFP strain, flow cytometry fluorescence, 3 h; at 10 µM; stronger effect = lower value
[2] = TOR pathway GLN3 branch reporter MEP2-GFP changes – S. cerevisiae, multiplex flow cytometry, primary screen (AID 1867;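 active = GFP response, as percent of the DMSO control, above the screen-wide mean plus 3 SD, about 139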;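 also: median GFP channel fluorescence of barcode-gated MEP2-GFP cells measured by flow cytometry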); conditions: S. cerevisiae MEP2-GFP strain, 3 h, at 10 µM, stronger effect = higher value, 100% means same as DMSO wells
[3] = TOR pathway RTG branch CIT2 reporter changes – S. cerevisiae, GFP fusion, multiplex flow cytometry, primary screen (AID 1870;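 active = percent response above a set limit, the screen-wide mean plus 3 SD, cut at about 130% in these data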;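 also: barcoded CIT2-GFP strain pooled with four other GFP strains with rapamycin as positive control; median GFP fluorescence per well over plate mean of DMSO wells so 100% = DMSO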); conditions: S. cerevisiae CIT2-GFP expression, 3 h, at 10 µM, stronger effect = higher value
[4] = TOR pathway LAP4-GFP level changes – S. cerevisiae, multiplex flow cytometry, primary screen (AID 1873;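 active = GFP signal, as percent of the solvent control, above the screen mean plus 3 SD, about 149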); conditions: S. cerevisiae LAP4-GFP expression, 3 h, at 10 µM, stronger effect = higher value
[5] = yeast AGP1-GFP level changes, GLN3 branch – cell-based, multiplex flow cytometry, S. cerevisiae, primary screen (AID 1887;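 active = GFP signal above the screen-wide mean plus 3 SD, that is over about 124.5% of the solvent control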;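 also: AGP1-GFP fusion strain of S. cerevisiae within a five-strain barcoded multiplex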); conditions: 3 h, at 10 µM, stronger effect = higher value
[6] = reduced mouse 2C T cell binding to pMHC/ICAM-1 vesicles – MLPCN validation set, flow cytometry, LFA-1/ICAM-1 modulator project, pilot screen (AID 2523;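 active = response below a set limit, under 55% cells CD8-positive and vesicle-bound, and CD8 cells' 90th-percentile brightness under 279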;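 as to vesicle binding response: mean PE anti-B7-1 fluorescence of CD8+ cells relative to row control; 100% = QL9-loaded vesicles with DMSO vehicle in the same plate row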); conditions: 2C mouse CD8+ T cells, at 7 µM, stronger effect = lower value; double positive events: measured here: CD8+/vesicle+ event percentage
[7] = biological target: Integrin beta-1 (Homo sapiens) + Integrin alpha-4 (Homo sapiens) (UniProt P13612+P05556); assay: alpha4beta1 integrin LIBS antibody binding reduction – U937 cells, HUTS-21 mAb, flow cytometry, validation set, VLA-4 allosteric modulator project, pilot screen (AID 2674;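 active = inhibition above 50%, about 3 SD of the validation set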;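 also: antibody binding induced by the VLA-4 ligand LDV present at three times its Kd; 0% = LDV ligand with antibody and no compound and 100% = antibody without LDV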); conditions: HUTS-21 LIBS mAb binding, at 6.7 µM, stronger effect = higher value, binding induced by LDV ligand
Chain of Integrin beta-1 (Homo sapiens) + Integrin alpha-4 (Homo sapiens) (P05556 whole entry, looked up): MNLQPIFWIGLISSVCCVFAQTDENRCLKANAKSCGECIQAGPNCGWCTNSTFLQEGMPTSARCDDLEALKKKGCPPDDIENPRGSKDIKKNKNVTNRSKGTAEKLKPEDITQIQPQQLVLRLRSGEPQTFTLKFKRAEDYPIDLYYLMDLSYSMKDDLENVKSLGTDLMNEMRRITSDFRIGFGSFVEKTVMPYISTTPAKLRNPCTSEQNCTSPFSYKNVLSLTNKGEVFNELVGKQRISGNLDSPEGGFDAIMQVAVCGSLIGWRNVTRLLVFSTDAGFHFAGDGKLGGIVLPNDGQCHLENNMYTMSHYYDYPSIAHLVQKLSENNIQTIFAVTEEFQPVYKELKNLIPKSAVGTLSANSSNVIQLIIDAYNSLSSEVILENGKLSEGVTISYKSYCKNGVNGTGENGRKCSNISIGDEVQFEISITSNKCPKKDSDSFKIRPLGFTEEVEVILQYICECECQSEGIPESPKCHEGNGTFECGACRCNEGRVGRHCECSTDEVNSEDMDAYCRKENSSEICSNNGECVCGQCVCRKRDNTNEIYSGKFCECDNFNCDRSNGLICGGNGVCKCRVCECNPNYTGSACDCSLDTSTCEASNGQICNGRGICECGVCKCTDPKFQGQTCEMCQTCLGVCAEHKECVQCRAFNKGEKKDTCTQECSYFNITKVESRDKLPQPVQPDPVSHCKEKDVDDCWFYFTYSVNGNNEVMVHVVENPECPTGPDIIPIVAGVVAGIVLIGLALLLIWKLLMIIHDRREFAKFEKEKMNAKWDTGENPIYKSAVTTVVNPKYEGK
Chain of Integrin beta-1 (Homo sapiens) + Integrin alpha-4 (Homo sapiens) (P13612 whole entry, looked up): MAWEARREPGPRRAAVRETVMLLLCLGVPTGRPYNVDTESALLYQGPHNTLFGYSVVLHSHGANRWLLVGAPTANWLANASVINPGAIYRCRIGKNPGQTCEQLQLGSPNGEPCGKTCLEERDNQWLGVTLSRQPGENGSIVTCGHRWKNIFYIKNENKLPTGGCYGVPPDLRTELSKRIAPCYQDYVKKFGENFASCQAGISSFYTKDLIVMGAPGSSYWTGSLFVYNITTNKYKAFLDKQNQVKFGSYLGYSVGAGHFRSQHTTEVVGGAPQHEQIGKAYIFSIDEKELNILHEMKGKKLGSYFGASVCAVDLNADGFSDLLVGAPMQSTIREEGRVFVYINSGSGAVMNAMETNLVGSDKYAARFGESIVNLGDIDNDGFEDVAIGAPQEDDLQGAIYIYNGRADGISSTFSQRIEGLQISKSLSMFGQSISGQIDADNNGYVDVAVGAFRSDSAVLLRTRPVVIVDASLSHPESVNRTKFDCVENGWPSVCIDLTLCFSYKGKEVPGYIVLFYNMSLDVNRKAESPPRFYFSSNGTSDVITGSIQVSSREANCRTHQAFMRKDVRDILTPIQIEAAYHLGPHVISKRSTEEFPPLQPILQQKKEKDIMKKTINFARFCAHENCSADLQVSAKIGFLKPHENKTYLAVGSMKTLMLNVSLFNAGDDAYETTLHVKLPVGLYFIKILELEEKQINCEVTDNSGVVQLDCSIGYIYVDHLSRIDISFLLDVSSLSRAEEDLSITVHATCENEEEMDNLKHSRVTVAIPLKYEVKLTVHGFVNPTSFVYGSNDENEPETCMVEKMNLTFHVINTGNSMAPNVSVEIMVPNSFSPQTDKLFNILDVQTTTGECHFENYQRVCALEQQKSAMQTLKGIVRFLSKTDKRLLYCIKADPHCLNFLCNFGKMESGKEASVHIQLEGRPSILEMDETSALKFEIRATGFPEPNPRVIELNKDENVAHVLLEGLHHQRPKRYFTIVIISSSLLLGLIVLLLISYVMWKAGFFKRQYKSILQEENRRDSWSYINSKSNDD

[8] = calorie-restriction mimetic ROS inhibitors, yeast – validation compound set, pilot screen (AID 2706;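 active = superoxide response below 65% of plate, a cut near 3 SD across the whole screen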;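 also: yeast exposed to compound for one week at 30 degrees C before staining; 100% = mean of all compound wells on the same plate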); conditions: S. cerevisiae aging, superoxide DHE fluorescence; at 10 µM; stronger effect = lower value
[9] = biological target: Beta-adrenergic receptor kinase 1 (Homo sapiens) (UniProt P25098); assay: GRK2 binders displacing RNA aptamer, biochemical, validation, human GRK2, bead flow cytometry (AID 488806;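 active = aptamer binding inhibition above 30%, about 3 SD of noise from non-fluorescent compounds; inactive = inhibition at or below 30%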); conditions: bead-bound GRK2, FAM-aptamer displacement, at 10 µM, stronger effect = higher value
Chain of Beta-adrenergic receptor kinase 1 (Homo sapiens) (P25098 whole entry, looked up): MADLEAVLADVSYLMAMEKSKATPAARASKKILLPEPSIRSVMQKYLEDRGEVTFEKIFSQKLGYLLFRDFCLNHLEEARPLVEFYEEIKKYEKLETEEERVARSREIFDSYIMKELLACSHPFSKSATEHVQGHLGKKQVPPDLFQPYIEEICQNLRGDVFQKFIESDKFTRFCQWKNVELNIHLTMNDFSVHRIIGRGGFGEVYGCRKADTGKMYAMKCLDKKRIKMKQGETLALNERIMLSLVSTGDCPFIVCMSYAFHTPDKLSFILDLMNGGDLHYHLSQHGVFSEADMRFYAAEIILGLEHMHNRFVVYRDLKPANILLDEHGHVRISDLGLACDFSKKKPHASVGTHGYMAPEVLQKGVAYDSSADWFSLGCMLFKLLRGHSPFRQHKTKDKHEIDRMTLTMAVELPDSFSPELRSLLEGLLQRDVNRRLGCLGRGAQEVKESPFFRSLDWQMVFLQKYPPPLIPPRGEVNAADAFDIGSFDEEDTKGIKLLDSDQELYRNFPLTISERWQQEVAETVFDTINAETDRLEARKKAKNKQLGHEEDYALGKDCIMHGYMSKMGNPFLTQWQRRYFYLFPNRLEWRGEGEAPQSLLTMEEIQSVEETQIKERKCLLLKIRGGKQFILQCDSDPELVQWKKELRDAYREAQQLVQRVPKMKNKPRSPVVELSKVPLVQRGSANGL

[10] = biological target: Beta-2 adrenergic receptor (Homo sapiens) (UniProt P07550); assay: agonist-induced loss of surface beta2AR – cell-based, FAP fluorogen, flow cytometry, validation set, pilot screen (AID 504459;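 active = percent response above 42, roughly 3 SD of non-fluorescent test compounds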;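 also: agonist-driven loss of surface beta2AR via internalization measured by FAP dye flow cytometry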); conditions: Am2.2-beta2AR cells, at 10 µM, stronger effect = higher value
Chain of Beta-2 adrenergic receptor (Homo sapiens) (P07550 whole entry, looked up): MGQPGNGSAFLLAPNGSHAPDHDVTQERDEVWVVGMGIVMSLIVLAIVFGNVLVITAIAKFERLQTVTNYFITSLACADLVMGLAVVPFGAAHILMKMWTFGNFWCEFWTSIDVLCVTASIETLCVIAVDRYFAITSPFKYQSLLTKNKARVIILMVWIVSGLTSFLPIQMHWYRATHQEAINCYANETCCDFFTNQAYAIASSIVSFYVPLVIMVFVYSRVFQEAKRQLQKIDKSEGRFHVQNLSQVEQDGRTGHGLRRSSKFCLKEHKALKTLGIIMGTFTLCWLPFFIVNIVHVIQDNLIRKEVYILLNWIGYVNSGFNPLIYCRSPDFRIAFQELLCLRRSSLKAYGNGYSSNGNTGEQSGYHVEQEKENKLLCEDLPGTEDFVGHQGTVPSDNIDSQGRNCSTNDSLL

[11] = biological target: AP-2 complex subunit beta (Homo sapiens) (UniProt P63010); assay: beta-arrestin/AP2 interaction blockers – biochemical, validation set, GST-AP2 beads, flow cytometry, pilot screen (AID 504541;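 active = inhibition above 54%, about 3 SD of non-fluorescent compounds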;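 also: AP2 carries R879A mutation and is captured from E. coli lysate; bead-bound FITC arrestin peptide fluorescence measuring arrestin peptide binding to AP2; 0% = DMSO wells and 100% = excess unlabeled arrestin peptide control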); conditions: FITC arrestin peptide, at 10 µM, stronger effect = higher value, AP2 beta2 appendage fragment, R879A mutant
Chain of AP-2 complex subunit beta (Homo sapiens) (P63010 whole entry, looked up, the tested form may be a part, one chain of several): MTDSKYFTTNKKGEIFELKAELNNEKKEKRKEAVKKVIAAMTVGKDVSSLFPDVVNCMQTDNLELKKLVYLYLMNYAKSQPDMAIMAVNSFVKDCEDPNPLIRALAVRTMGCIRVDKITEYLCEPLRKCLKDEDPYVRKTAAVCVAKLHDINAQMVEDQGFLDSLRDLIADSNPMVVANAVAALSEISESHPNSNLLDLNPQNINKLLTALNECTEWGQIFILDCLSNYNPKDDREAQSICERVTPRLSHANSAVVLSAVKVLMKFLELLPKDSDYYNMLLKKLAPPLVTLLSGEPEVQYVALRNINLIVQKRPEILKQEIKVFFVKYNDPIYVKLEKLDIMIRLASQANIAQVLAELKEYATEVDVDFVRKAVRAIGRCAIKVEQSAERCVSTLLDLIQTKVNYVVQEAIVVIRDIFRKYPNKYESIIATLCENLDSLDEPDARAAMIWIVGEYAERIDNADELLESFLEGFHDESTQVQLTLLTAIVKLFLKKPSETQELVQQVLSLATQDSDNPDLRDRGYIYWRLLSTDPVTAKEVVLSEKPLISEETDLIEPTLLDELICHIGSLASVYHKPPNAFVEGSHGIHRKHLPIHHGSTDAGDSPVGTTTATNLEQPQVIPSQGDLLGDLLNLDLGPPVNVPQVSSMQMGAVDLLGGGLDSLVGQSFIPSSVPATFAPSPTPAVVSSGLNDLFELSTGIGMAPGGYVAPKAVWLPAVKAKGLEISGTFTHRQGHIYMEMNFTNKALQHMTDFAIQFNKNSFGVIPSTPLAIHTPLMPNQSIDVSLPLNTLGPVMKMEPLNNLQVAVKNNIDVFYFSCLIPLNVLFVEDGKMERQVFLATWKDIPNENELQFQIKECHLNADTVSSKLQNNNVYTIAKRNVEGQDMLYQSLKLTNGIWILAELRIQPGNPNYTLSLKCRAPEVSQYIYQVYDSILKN

[12] = cytosolic pH regulators acting via V-ATPase – S. cerevisiae, pHLuorin, HTS validation (AID 504600; in the data active = response above about 15%;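 also: plate controls were DMSO for no effect and reference compound for full effect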); conditions: V-ATPase proton transport, at 10 µM, stronger effect = higher value
[13] = tested on: anti-desmoglein-3 scFv antibody binding to human DSG3; assay: blockers of pathogenic pemphigus antibody–desmoglein-3 binding – biochemical, validation compound set, bead-based, flow cytometry, pilot screen (AID 588368;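 active = binding below the plate cutoff, the plate median minus 3 SD, with a reading above zero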;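 also: signal is the median channel fluorescence of bead-bound GFP antibody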); conditions: Protein G beads, DSG3-Fc, scFv-GFP binding, at 10 µM, stronger effect = lower value
[14] = Nile Red efflux blockade in pump-expressing yeast – validation compound set, multiplex, phenotypic, pilot screen (AID 588506;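 active = efflux inhibition above 0.42, the validation set average plus 4 SD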;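 also: Nile Red retained in cells so higher fluorescence means more efflux inhibition; 0 = negative control wells and 1 = enniatin B 25 µM full block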); conditions: S. cerevisiae pump-expressing triplex, Nile Red efflux flow cytometry; at 10 µM; stronger effect = higher value; the pumps come from Candida albicans
[15] = biological target: ATP-binding cassette sub-family B member 6 (Homo sapiens) (UniProt Q9NP58); assay: blockers of ABCB6-driven porphyrin uptake – K562-ABCB6 cells, flow cytometry, validation set, pilot screen (AID 588550;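 active = inhibition above the screen-wide mean plus 3 SD, about 51%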;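 also: 0% = DMSO wells and 100% = benzethonium chloride 70 µM positive control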); conditions: K562-ABCB6 porphyrin accumulation, 1 h, at 10 µM, stronger effect = higher value
Chain of ATP-binding cassette sub-family B member 6 (Homo sapiens) (Q9NP58 whole entry, looked up): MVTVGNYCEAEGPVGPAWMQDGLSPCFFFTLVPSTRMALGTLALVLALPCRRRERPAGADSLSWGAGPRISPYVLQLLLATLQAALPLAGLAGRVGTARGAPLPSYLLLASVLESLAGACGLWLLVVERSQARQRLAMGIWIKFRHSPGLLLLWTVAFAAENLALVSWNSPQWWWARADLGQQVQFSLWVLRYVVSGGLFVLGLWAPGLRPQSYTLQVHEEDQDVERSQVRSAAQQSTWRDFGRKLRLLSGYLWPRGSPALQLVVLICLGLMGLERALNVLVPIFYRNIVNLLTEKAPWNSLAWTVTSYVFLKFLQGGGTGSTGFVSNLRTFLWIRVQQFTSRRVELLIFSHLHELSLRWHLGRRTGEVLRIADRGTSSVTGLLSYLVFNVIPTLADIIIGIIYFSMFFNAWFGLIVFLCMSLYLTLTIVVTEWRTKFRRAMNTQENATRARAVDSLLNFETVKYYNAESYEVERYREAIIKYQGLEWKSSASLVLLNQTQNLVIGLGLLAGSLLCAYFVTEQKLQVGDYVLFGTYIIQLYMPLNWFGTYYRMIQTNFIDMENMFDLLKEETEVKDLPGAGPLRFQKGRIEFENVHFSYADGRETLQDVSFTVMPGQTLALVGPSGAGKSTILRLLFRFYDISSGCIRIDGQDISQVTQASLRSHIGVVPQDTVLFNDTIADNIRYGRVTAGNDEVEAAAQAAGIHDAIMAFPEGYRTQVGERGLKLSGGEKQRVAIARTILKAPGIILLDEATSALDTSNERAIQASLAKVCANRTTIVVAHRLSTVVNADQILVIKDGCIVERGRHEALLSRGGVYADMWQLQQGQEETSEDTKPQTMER

[16] = AML differentiation inducers, ER-HoxA9 marrow cells – cell-based, GFP/MAC1 double positive, flow cytometry, validation set, primary screen (AID 588685;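 active = differentiation response of at least 50%, scaled between solvent and reference control, from cells with both markers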;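 also: compound exposure lasts four days before antibody staining and flow analysis; 0% = DMSO wells and 100% = 5 µM fulvestrant positive control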); conditions: stronger effect = higher value, normalized: vehicle 0, fulvestrant 100

SMILES	percent of DMSO control GFP [1]	GFP response vs DMSO [2]	percent response of DMSO control [3]	GFP response vs DMSO [4]	GFP response, % of DMSO [5]	double positive events [6]	vesicle binding response [6]	inhibition [7]	superoxide response (% of plate) [8]	aptamer binding inhibition [9]	response [10]	inhibition [11]	response [12]	binding (% of control) [13]	efflux inhibition (fraction of control) [14]	inhibition [15]	differentiation response [16]
O=C(CN1C(=O)c2ccccc2C1=O)Nc1cccc([N+](=O)[O-])c1	103% (inactive)	98.7% (inactive)	109% (inactive)	100% (inactive)	106% (inactive)	61.2%	130% (inactive)	-18.5% (inactive)	94.2% (inactive)	-3% (inactive)	-3.16% (inactive)	35% (inactive)	-0.16% (inactive)	101% (inactive)	0.005 (inactive)	7% (inactive)	-10.4% (inactive)
COCCNC(=O)CSc1ccc(Cl)cc1	104% (inactive)	106% (inactive)	105% (inactive)	88.7% (inactive)	103% (inactive)	62.8%	245% (inactive)	-0.45% (inactive)	112% (inactive)	1% (inactive)	-6.87% (inactive)	7.8% (inactive)	-1.2% (inactive)	92% (inactive)	0.14 (inactive)	10% (inactive)	-12.5% (inactive)
CCOC(=O)C(=Cc1ccccc1OC)C(=O)OCC	95% (inactive)	108% (inactive)	91% (inactive)	132% (inactive)	92.9% (inactive)	55.3%	189% (inactive)	-18.2% (inactive)	102% (inactive)	-2% (inactive)	-11.8% (inactive)	0.13% (inactive)	0.91% (inactive)	98.9% (inactive)	-0.03 (inactive)	4% (inactive)	-12% (inactive)
CC[N+]1(C)CC2CCC(C)(C1)C2(C)C (stereo not given)	106% (inactive)	104% (inactive)	101% (inactive)	96.5% (inactive)	97.4% (inactive)	59.7%	193% (inactive)	11.9% (inactive)	103% (inactive)	5% (inactive)	5% (inactive)	11.5% (inactive)	-4.32% (inactive)	98% (inactive)	-0.06 (inactive)	7% (inactive)	-21.6% (inactive)
CC(C)(C)OC(=O)COc1cc(OCC(=O)OC(C)(C)C)c2c(=O)cc(-c3ccccc3)oc2c1	105% (inactive)	107% (inactive)	102% (inactive)	105% (inactive)	100% (inactive)	60.3%	77.9% (inactive)	-29.2% (inactive)	94.8% (inactive)	1% (inactive)	-17% (inactive)	-7.67% (inactive)	2.77% (inactive)	105% (inactive)	-0.07 (inactive)	35% (inactive)	-4.57% (inactive)

From PubChem BioAssay
